For nine molecules, Potency and outcome results are on record in PubChem BioAssay AID1043 (National Center for Advancing Translational Sciences (NCATS), 2008).

Results filed as inconclusive are left out. Calls of active or inactive are those of the source. Calls come from the whole dose curve.

This experiment is described as follows: H358 Cell Viability Secondary Assay for qHTS Assay for Epigenetic Modulators. The conditions noted are these: H358 NSCLC viability, MTS absorbance, 4 days. From the text:
NIH Molecular Libraries Screening Centers Network [MLSCN] NIH Chemical Genomics Center [NCGC] MLSCN Grant: 1 X01 MH079860-01 Assay Provider: Elisabeth D. Martinez, University of Texas SW Medical Center NCGC Assay Overview: This secondary assay characterizes selected actives identified in the qHTS of the Locus Derepression (LDR) assay (PubChem AID 597). The LDR assay detects the derepression of a GFP reporter that is stably integrated in a region of the genome of murine c127i mammary cells that is presumably silenced. Compounds that cause derepression of the locus to express GFP are identified by enumerating GFP positive cells using a laser-scanning microplate cytometer. Selected LDR actives were assayed for killing of H358 non-small cell lung carcinoma (NSCLC) cells. Certain epigenetic drugs, like histone deacetylase inhibitors, can block cancer cell growth. H358 cell viability was measured using Cell Titer 96 AQueous One (Promega), an assay which detects the ability of metabolically active cells to reduce a tetrazolium salt substrate (MTS), into a soluble formazan product that can be measured by colorimetry.
NCGC Assay Protocol Summary Viability assays: H358 cells were plated in 96-well flat bottom tissue culture dishes (Corning) and grown overnight at 37 C and 5% CO2, then treated with increasing concentrations of compounds, incubated for four days, and assayed for viability using the Cell Titer 96 AQueous One kit (Promega) according to the manufacturer's protocol. Absorbance at 490 nm and 650 nm (reference) was measured by a Spectra Max (Molecular Devices). Data were normalized to the untreated control (100% viability). Each cell line was tested in one or two independent assays, each containing 4 or 8 replicates. For further details, see R.L. Johnson, W. Huang, A. Jadhav, C.P. Austin, J. Inglese, E.D. Martinez, A Quantitative High-Throughput Screen Identifies Potential Epigenetic Modulators of Gene Expression, Analytical Biochemistry (2007), doi: 10.1016/j.ab.2007.12.028
(In general: Quantitative high-throughput screening tests each substance at several concentrations.)
Regarding `CN1CCN(Cc2cc(Cl)c3cccnc3c2O)CC1`, the Potency is 2000 nM (active).

With `O=C(CSc1cccc2cccnc12)NCc1ccccc1`, the result was inactive.

Turning to `CC(C)C(=O)NC(c1ccco1)c1ccc2cccnc2c1O` (centres undefined), the Potency was 500 nM (active).

Take `O=Nc1ccc(O)c2ncccc12`: the Potency was 3000 nM (active).

For the molecule `CN1C(=S)SC(c2ccccc2)N(C)C1c1ccccc1` (centres undefined), the molecule was called inactive.

`CC(C)C(=O)NC(c1ccco1)c1cc([N+](=O)[O-])c2cccnc2c1O` (centres undefined): the Potency is 6000 nM (active).

For the molecule `CC(/C=C/C(=O)NO)=C\[C@@H](C)C(=O)c1ccc(N(C)C)cc1`, the Potency was 40 nM (active).

In the case of `CC(C)C(=O)NC(c1ccc(N(C)C)cc1)c1ccc2cccnc2c1O` (centres undefined), the Potency was 200 nM (active).

On to `COc1ccc(C(NC(=O)C(C)C)c2ccc3cccnc3c2O)cc1` (centres undefined), for which the Potency is 200 nM (active).
